Source: the supplement of paper PMC10121225
Structures can show the parent of a compound that is named as a salt.

Test system: hN + hpA co-culture (H1 iNGN2 human neurons + human primary astrocytes)
Assay: presynaptic density (SYNAPSIN1 puncta per MAP2 neurite area), Z-score vs DMSO controls; higher = more presynaptic puncta (synapse-promoting)
Conditions: 3 µM; 72 h
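Also: immunostained co-cultures imaged by high-content microscopy, Z-score per plate against mean and SD of 0.1% DMSO wells, compounds added on differentiation day 18, analysed day 21.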

Row | Structure (SMILES) | presynaptic density (Z-score)
1 | COc1cc2c(cc1-c1c(C)noc1C)ncc1[nH]c(=O)n([C@H](C)c3ccccn3)c12 [I-BET 151 hydrochloride] | 3.55
2 | CCOc1ccc(Cc2cc([C@@H]3O[C@H](CO)[C@@H](O)[C@H](O)[C@H]3O)ccc2Cl)cc1 [Dapagliflozin] | 0.756
3 | Cc1ccc(-c2cc(C(F)(F)F)nn2-c2ccc(S(N)(=O)=O)cc2)cc1 | -0.625
4 | CC(C)C[C@H](NC(=O)[C@H](Cc1ccccc1)NC(=O)c1cnccn1)B(O)O [Bortezomib (PS-341)] | -3.27
5 | C[C@H]1COC2=C1C(=O)C(=O)c1c2ccc2c1CCCC2(C)C | 0.405
6 | CNC(=O)c1ccc(N2C(=S)N(c3ccc(C#N)c(C(F)(F)F)c3)C(=O)C2(C)C)cc1F [Enzalutamide (MDV3100)] | 0.664
7 | N#C[C@@H]1CCCN1C(=O)CNC12CC3CC(CC(O)(C3)C1)C2 [Vildagliptin (LAF-237)] | 0.854
8 | N#CC(=C(N)Sc1ccccc1N)C(C#N)=C(N)Sc1ccccc1N [1,4-Diamino-2,3-dicyano-1,4-bis[2-aminophenylthio]butadiene] | -0.048
9 | COc1cc2c(Nc3ccc(NC(=O)c4ccccc4)cc3)ncnc2cc1OCCCN1CCOCC1 | -1.71
10 | Cc1[nH]c(/C=C2\C(=O)Nc3ccc(S(=O)(=O)Cc4c(Cl)cccc4Cl)cc32)c(C)c1C(=O)N1CCC[C@@H]1CN1CCCC1 | -4.53
11 | CC(=O)c1cc([N+](=O)[O-])c(Sc2ccc(F)cc2F)s1 | 0.25
12 | C[C@@H]1C(=O)O[C@H]2C[C@@]34[C@H]5C[C@@H](C(C)(C)C)[C@]36[C@@H](OC(=O)[C@@H]6O)O[C@@]4(C(=O)O5)[C@]21O | -0.498
13 | CC1(COc2ccc3c(c2)ncn3-c2ccc3cccc(N4CCC(N)CC4)c3n2)COC1 | -0.296
14 | O=c1cc(-c2ccc(O)cc2)oc2cc(O)cc(O)c12 [Apigenin] | 0.0449
15 | CN1C(=O)C(Cc2c[nH]c3ccccc23)NC1=S (centres undefined) [5-(1H-Indol-3-ylmethyl)-3-methyl-2-thioxo-4-imidazolidinone] | -0.458
16 | CC(C)c1c(C(=O)Nc2ccccc2)c(-c2ccccc2)c(-c2ccc(F)cc2)n1CC[C@@H](O)C[C@@H](O)CC(=O)O | -2.01
17 | COc1nc(C)cnc1NS(=O)(=O)c1cccnc1-c1ccc(-c2nnco2)cc1 [Zibotentan (ZD4054)] | -1.1
18 | CC12CC3CC(C)(C1)CC(N)(C3)C2 | -1.67
19 | CCCSc1nc(N[C@@H]2C[C@H]2c2ccc(F)c(F)c2)c2nnn([C@@H]3C[C@H](OCCO)[C@@H](O)[C@H]3O)c2n1 [Ticagrelor] | -0.848
20 | Cc1cc(Nc2cc(N3CCN(C)CC3)nc(Sc3ccc(NC(=O)C4CC4)cc3)n2)n[nH]1 | -2.31

Row | Structure (SMILES) | presynaptic density (Z-score)
21 | O=C(Nc1nc2cccc(-c3ccc(CN4CCS(=O)(=O)CC4)cc3)n2n1)C1CC1 [Filgotinib (GLPG0634)] | -0.645
22 | C[C@H](NCc1ccc(OCc2cccc(F)c2)cc1)C(N)=O [Safinamide Mesylate] | -0.055
23 | Cc1nnc(C(C)C)n1C1C[C@H]2CC[C@@H](C1)N2CC[C@H](NC(=O)C1CCC(F)(F)CC1)c1ccccc1 (stereo in doubt) [Maraviroc] | -1.28
24 | O=C(NCc1ccccc1)c1csc(Nc2ccncn2)n1 [Thiazovivin] | 0.74
25 | O=C(O)Cn1nnc(-c2cc(N3CCC(Oc4cc(F)ccc4Br)CC3)no2)n1 | -0.606
26 | Cc1ccc(NC(=O)C2(c3ccc4c(c3)OC(F)(F)O4)CC2)nc1-c1cccc(C(=O)O)c1 [VX-809 (Lumacaftor)] | -0.6
27 | NC(=O)c1ncn([C@@H]2O[C@H](CO)[C@@H](O)[C@H]2O)c1N | 0.26
28 | Cc1c(C(=O)NN2CCCCC2)nn(-c2ccc(Cl)cc2Cl)c1-c1ccc(Cl)cc1 [Rimonabant] | -0.594
29 | C[C@@H](c1ncncc1F)[C@](O)(Cn1cncn1)c1ccc(F)cc1F | 0.265
30 | C[C@H]1COC2(CCN(c3nc(=O)c4cc(C(F)(F)F)cc([N+](=O)[O-])c4s3)CC2)O1 (racemic) [BTZ043 Racemate] | 0.635
31 | O=C(Nc1ccc(S(=O)(=O)Nc2ccccc2Cl)c(Cl)c1)c1ccccn1 | -0.71
32 | O[C@@H](COc1cccc2ncccc12)CN1CCN(C2c3ccccc3[C@@H]3[C@H](c4ccccc42)C3(F)F)CC1 (some centres undefined) | -1.51
33 | N#Cc1ccc(C(c2ccc(C#N)cc2)n2cncn2)cc1 | 0.0621
34 | CCn1c(-c2nonc2N)nc2c(C#CC(C)(C)O)ncc(OC[C@H]3CCCNC3)c21 | -0.664
35 | Nc1nc(N)c2nc(-c3ccccc3)c(N)nc2n1 [Triamterene] | -0.407
36 | CC(=O)Nc1nc2c(Oc3cc(-c4ccc(C(F)(F)F)cc4)ncn3)cccc2s1 | 0.208
37 | CS(=O)(=O)c1ccc(-c2cnc(N)c(C(=O)Nc3ccccc3)n2)cc1 | -0.463
38 | COc1ccnc2[nH]cc(C(=O)C(=O)N3CCN(C(=O)c4ccccc4)C[C@H]3C)c12 | 0.386
39 | CCN(CC)CCNC(=O)c1cc(Cl)c(N)cc1OC [MetoclopraMide HCl] | 0.023
